From PubChem BioAssay (NCATS)
“And” between values parts separate entries of the source, which are not always exact repeats. Equal entries are not always repeated. Inconclusive results are not listed. Some compounds were tested as several samples or in several runs, with calls that do not always agree. The source made the active and inactive calls. Unless noted, calls come from the whole dose curve; as a rule, active = well fitted curve in the direction sought with a large enough effect; inconclusive = small, poorly fitted or top-dose-only effect, or another doubt; inactive = no such curve, though single readings can be large; an effect the other way counts as inactive or inconclusive.

Experiments:
[1] = biological target: Chromobox protein homolog 1 (Homo sapiens) (UniProt P83916); assay: qHTS Validation Assay for Inhibitors of HP1-beta Chromodomain Interactions with Methylated Histone Tails (AID 488953); note: nearly all actives have a fitted effect of over 50% in size; note: potency is the fitted concentration of half-maximal effect
Summary of the method: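 Compounds pinned into a preassembled complex of HP1-beta and trimethyl-K9 histone H3(1-18) biotin peptide (50 nM each; PBS pH 7.4, 0.01% Tween-20). After 30 min, bead-based AlphaScreen detection followed.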

[2] = biological target: Methanococcus maripaludis chaperonin (MmCpn) (UniProt Q6LX38); assay: High-Throughput Screening for Modulators of Cytosolic Chaperonin Activity: MmCpn Primary Screen (AID 488978);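 note: 50 nM MmCpn enzyme hydrolysing 30 µM ATP at 37 °C; 0% is about no effect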
Summary of the method: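 ATPase activity of 50 nM MmCpn was assayed with 30 uM ATP, 10 minutes at 37C, after a 5 min compound preincubation at room temperature. ADP production was read as HTRF emission at 590 and 665 nm.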

[3] = biological target: D(1A) dopamine receptor (Homo sapiens) (UniProt P21728); assay: HTS Assay for Allosteric Agonists of the Human D1 Dopamine Receptor: Primary Screen for Agonists (AID 488981); note: 0% is about no effect
Summary of the method: (§1)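 Tetracycline-induced HEK293 T-REx cells force-coupled to calcium signalling were incubated overnight at 30 C and dye-loaded at room temperature. Calcium flux over 180 s after compound addition flagged agonists; a further 180 s read after EC20 dopamine flagged potentiators.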

[4] = biological target: D(1A) dopamine receptor (Homo sapiens) (UniProt P21728); assay: HTS Assay for Allosteric Agonists of the Human D1 Dopamine Receptor: Primary Screen for Potentiators (AID 488982); note: 0% is about no effect
Summary of the method: as §1

[5] = biological target: D(1A) dopamine receptor (Homo sapiens) (UniProt P21728); assay: HTS Assay for Allosteric Agonists of the Human D1 Dopamine Receptor: Primary Screen for Antagonists (AID 488983);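 note: calcium flux response to an EC80 dopamine challenge measured with no-wash dye; nearly all actives have a fitted effect of over 65% in size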; note: potency is the fitted concentration of half-maximal effect
Summary of the method: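 In this primary screen, compounds are applied to calcium-dye-loaded HEK293 T-REx cells with force-coupled D1 expression induced overnight at 30 C. An EC80 of dopamine follows the 180 s compound phase, and calcium is monitored for a further 180 s.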

[6] = Validation screen for small molecules that induce genotoxicity in human embryonic kidney (HEK293T) cells expressing luciferase-tagged ELG1 (AID 493106); note: 0% is about no effect
Summary of the method: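 In this validation screen, increased ELG1-luciferase signal flags compounds causing genetic stress. HEK293T reporter cells are treated 16 hr (37 °C, 5% CO2), developed with ONE-Glo for 30 min at room temperature, and imaged on a CCD-based reader.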

[7] = biological target: ATPase family AAA domain-containing protein 5 (Homo sapiens) (UniProt Q96QE3); assay: Validation screen for small molecules that inhibit ELG1-dependent DNA repair in human embryonic kidney (HEK293T) cells expressing luciferase-tagged ELG1 (AID 493107);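 note: cells co-treated with the DNA-damaging agent 5-fluorouridine alongside compound; series mostly up to about 46 µM; % is set by controls: 0 for no effect and ±100 for the full control effect; inhibitors lower the ELG1-luciferase luminescence signal; nearly all actives have a fitted effect of over 70% in size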
Summary of the method: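 Compounds reducing 5-fluorouridine-driven ELG1-luciferase signal in HEK293T cells were scored; exposure lasted 16 hr at 37 °C with luminescence detected via ONE-Glo.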

[8] = Nrf2 qHTS screen for inhibitors: Validation (AID 493153; active = well fitted inhibition curve with a large enough effect in the main read-out, with a control signal flat, not every such curve was filed as active; note: potency is the fitted concentration of half-maximal effect); conditions: Potency: luciferase luminescence; viability change: measured here: cytotoxicity max response
Summary of the method: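 In this counterscreened reporter format, each well gives two signals: CellTiter-Fluor fluorescence for cytotoxicity and ARE-luciferase luminescence for Nrf2 function. A549 ARE_Fluc cells in 5% FBS OPTI-MEM were exposed to compound titrations for 18-24 h.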

[9] = qHTS for Inhibitors of Cell Surface uPA Generation: Validation Assay (AID 493164);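 note: RAW 264.7 macrophage cells exposed to compound for 18 h; 0% is about no effect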
Summary of the method: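 Compounds are titrated over seven points (2.45 nM–38.3 uM final) onto pre-plated RAW 264.7 cells and incubated for 18 h. Retained intracellular ATP, measured with ATP-Lite, indicates blocked lethal factor entry.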

[10] = biological target: Peptidyl-prolyl cis-trans isomerase NIMA-interacting 1 (Homo sapiens) (UniProt Q13526); assay: qHTS Validation Assay to Find Inhibitors of Pin1 (AID 504536; active = well fitted inhibition curve with a large enough effect in the polarisation, with a control signal flat, not every such curve was filed as active; the % refers to the polarisation;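 note: 0% = full Pin1 enzyme wells and -100% = no-enzyme wells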)
Summary of the method: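 Fluorescence polarization competition: compounds (titration) displace HiFluor-488-labeled Pin1-1b peptide from Pin1 (0.3 uM final) in pH 7.5 HEPES buffer with DTT, 10 min at room temperature; %Activity normalized to no-enzyme wells, curves fitted.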

[11] = biological target: Phosphoglycerate kinase, glycosomal (Trypanosoma brucei brucei) (UniProt P07378); assay: qHTS Validation Assay to Find Inhibitors of Phosphoglycerate Kinase (AID 504547);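 note: control wells lack PGK and mark full inhibition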
Summary of the method: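 In TEA buffer (100mM, pH 7.6) containing 5mM MgCl2 and 0.01% Tween-20, the GAPDH-coupled PGK reaction proceeded for 60 minutes at room temperature before a single luminescence reading using Kinase-Glo Plus.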

[12] = biological target: phosphoglycerate mutase (Leishmania major) (UniProt Q4Q090); assay: qHTS Validation Assay to Find Inhibitors of Phosphoglycerate Mutase (AID 504548); note: series mostly up to about 58 µM; % is set by controls: 0 for no effect and ±100 for the full control effect
Summary of the method: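 Lm PGAM 1.25nM final; 100 mM TEA pH 7.6, 5 mM MgCl2, 0.01% Tween-20; 45 min RT; Kinase-GloPlus, 10 min; end-point luminescence. Enzyme-free wells as negative controls.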

[13] = biological target: Ubiquitin carboxyl-terminal hydrolase 1 (Homo sapiens) (UniProt O94782); assay: Inhibitors of USP1/UAF1: Pilot qHTS (AID 504865); note: nearly all actives have a fitted effect of over 35% in size; note: potency is the fitted concentration of half-maximal effect
Summary of the method: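 Deubiquitinase activity followed as kinetic rhodamine fluorescence release from 150 nM Ub-Rho. 1 nM USP1/UAF1 with compound, after 15 min room-temperature preincubation, in HEPES pH 7.8 buffer containing TCEP, EDTA, BSA and Tween-20.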

[14] = biological target: Thyrotropin receptor (Homo sapiens) (UniProt P16473); assay: qHTS Assay for Antagonists of the Thyroid Stimulating Hormone Receptor (AID 488980); note: series mostly up to about 58 µM; 0% is about no effect
Summary of the method: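 Inhibition of cAMP raised by EC80 TSH (4 nM final) was read by HTRF, with lysate cAMP competing against cAMP-d2 for cryptate antibody after 30 min at room temperature. The cells were transfected HEK293 held in phosphodiesterase inhibitor RO 20-1724 at 70 uM.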

[15] = biological target: Galactokinase (Homo sapiens) (UniProt P51570); assay: qHTS Validation Assay for Inhibitors of Human Galactokinase (GALK) (AID 493189); note: 0% is about no effect
Summary of the method: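 Inhibition was measured as remaining ATP, detected by luciferase luminescence after a 1 h room-temperature reaction. Final conditions: 5 nM GALK, 100 uM galactose, 35 uM ATP, pH 8.0 HEPES buffer.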

[16] = Validation screen for small molecules that induce DNA re-replication in SW480 colon adenocarcinoma cells (AID 504364); note: 0% is about no effect
Summary of the method: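 Hoechst-stained SW480 nuclei, imaged at 405 nm excitation after 48 hr compound exposure, were counted for elevated DNA content as the re-replication signal.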

[17] = biological target: Transient receptor potential cation channel subfamily V member 1 (Homo sapiens) (UniProt Q8NER1); assay: HTS Assay for Compounds that Act as Enhancers of the Vanilloid Receptor 1 (AID 488979); note: 0% is about no effect
Summary of the method: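 TRPV1-expressing cells loaded with Fluo-8 calcium dye; compounds added and calcium influx read kinetically for 3 min (agonist phase), then capsaicin at EC20 added and read 2 min more for enhancement. Fluorescence ex 480/em 520 nm.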

[18] = biological target: Thyrotropin-releasing hormone receptor (Homo sapiens) (UniProt P34981); assay: qHTS for Small Molecule Agonists and Allosteric Enhancers of Human TRH Receptor: Validation Screen for Agonists (AID 493127;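 active = calcium activation more than 3 SD above the typical response in the agonist read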;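 note: intracellular calcium rise by fluo-8 fluorescence before TRH EC20 addition; 0% is about no effect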); conditions: TRH receptor agonist cell assay; at 2 µM; stronger effect = higher value
Summary of the method: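 Kinetic fluorescence assay of agonist-induced calcium release: overnight-plated TRHR cells, room-temperature fluo-8 loading, baseline then compound addition with per-second reads.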

Chain of Galactokinase (Homo sapiens) (P51570 whole entry, looked up): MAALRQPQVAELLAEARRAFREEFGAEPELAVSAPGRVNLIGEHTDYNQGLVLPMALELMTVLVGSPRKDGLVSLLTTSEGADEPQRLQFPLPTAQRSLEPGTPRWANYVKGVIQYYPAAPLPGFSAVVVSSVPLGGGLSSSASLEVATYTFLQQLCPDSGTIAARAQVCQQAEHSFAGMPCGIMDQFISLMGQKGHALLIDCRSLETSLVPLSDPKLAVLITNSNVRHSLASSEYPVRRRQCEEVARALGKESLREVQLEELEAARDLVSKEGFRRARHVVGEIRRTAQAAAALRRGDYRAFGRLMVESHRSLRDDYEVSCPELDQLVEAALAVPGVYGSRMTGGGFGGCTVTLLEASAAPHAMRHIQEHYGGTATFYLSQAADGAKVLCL
Chain of Thyrotropin receptor (Homo sapiens) (P16473 whole entry, looked up): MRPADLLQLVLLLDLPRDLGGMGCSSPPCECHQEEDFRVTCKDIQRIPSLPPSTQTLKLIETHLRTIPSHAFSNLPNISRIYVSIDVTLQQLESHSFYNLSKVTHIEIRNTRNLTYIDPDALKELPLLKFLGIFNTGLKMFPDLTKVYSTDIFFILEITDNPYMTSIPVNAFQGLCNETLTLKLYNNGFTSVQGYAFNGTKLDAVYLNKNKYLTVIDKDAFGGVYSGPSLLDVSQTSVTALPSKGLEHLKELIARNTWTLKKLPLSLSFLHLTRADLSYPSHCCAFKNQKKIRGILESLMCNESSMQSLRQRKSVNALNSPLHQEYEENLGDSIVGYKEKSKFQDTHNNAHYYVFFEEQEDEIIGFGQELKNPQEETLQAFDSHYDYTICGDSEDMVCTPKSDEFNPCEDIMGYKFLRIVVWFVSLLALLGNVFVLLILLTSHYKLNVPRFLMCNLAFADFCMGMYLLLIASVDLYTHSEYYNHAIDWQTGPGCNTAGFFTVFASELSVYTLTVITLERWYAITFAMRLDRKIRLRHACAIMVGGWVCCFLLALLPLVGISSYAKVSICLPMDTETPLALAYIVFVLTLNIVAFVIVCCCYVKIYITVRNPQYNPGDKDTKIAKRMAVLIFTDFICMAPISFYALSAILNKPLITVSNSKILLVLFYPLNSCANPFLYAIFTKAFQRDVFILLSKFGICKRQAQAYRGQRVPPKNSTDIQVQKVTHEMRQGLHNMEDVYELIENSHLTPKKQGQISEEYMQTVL
Chain of Thyrotropin-releasing hormone receptor (Homo sapiens) (P34981 whole entry, looked up): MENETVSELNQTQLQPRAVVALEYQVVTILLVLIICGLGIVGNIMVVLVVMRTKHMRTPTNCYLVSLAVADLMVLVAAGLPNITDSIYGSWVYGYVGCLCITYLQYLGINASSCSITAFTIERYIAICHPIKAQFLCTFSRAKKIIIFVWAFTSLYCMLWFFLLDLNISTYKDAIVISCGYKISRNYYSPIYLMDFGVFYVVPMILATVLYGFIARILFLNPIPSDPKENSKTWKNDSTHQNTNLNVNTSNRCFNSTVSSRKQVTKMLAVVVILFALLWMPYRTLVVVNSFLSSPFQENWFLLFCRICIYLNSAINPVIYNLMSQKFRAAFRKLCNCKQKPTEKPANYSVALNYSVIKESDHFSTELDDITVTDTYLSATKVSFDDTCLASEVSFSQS
Chain of Ubiquitin carboxyl-terminal hydrolase 1 (Homo sapiens) (O94782 whole entry, looked up): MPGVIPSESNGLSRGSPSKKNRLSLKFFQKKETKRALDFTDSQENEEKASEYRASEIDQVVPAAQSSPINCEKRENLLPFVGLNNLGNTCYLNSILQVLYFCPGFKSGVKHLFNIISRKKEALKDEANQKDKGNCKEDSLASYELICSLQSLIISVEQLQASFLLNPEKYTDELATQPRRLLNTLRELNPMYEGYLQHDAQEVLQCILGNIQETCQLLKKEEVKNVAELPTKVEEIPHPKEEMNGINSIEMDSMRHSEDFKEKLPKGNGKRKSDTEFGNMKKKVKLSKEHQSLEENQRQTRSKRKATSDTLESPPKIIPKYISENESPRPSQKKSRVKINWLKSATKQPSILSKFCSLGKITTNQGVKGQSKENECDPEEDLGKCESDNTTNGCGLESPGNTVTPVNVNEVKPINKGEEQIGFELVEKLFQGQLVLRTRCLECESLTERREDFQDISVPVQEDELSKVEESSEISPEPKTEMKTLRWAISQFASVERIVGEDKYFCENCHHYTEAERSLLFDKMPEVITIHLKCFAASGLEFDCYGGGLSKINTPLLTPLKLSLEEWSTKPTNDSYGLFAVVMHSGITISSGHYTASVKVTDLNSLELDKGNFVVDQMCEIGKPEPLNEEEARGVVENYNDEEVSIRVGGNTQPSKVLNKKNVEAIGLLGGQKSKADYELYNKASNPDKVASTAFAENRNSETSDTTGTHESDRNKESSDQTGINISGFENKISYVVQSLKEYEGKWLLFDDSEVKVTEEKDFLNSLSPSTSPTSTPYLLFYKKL
Chain of phosphoglycerate mutase (Leishmania major) (Q4Q090 1-553): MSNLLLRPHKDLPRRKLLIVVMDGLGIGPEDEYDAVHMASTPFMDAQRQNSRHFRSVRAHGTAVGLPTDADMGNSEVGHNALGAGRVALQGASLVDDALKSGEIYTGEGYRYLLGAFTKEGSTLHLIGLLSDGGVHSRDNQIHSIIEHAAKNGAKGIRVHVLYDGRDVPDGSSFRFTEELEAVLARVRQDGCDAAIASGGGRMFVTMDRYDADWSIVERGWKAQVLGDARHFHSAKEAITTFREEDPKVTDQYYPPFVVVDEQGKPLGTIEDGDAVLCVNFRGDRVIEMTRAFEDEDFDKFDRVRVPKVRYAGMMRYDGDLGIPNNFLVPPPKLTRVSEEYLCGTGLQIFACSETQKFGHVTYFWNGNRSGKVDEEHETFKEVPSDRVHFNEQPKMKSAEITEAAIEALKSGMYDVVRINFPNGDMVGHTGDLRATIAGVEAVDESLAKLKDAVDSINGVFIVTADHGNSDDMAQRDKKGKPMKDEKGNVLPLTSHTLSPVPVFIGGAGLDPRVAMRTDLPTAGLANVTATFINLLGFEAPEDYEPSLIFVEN
Chain of ATPase family AAA domain-containing protein 5 (Homo sapiens) (Q96QE3 whole entry, looked up, the tested form may be a part): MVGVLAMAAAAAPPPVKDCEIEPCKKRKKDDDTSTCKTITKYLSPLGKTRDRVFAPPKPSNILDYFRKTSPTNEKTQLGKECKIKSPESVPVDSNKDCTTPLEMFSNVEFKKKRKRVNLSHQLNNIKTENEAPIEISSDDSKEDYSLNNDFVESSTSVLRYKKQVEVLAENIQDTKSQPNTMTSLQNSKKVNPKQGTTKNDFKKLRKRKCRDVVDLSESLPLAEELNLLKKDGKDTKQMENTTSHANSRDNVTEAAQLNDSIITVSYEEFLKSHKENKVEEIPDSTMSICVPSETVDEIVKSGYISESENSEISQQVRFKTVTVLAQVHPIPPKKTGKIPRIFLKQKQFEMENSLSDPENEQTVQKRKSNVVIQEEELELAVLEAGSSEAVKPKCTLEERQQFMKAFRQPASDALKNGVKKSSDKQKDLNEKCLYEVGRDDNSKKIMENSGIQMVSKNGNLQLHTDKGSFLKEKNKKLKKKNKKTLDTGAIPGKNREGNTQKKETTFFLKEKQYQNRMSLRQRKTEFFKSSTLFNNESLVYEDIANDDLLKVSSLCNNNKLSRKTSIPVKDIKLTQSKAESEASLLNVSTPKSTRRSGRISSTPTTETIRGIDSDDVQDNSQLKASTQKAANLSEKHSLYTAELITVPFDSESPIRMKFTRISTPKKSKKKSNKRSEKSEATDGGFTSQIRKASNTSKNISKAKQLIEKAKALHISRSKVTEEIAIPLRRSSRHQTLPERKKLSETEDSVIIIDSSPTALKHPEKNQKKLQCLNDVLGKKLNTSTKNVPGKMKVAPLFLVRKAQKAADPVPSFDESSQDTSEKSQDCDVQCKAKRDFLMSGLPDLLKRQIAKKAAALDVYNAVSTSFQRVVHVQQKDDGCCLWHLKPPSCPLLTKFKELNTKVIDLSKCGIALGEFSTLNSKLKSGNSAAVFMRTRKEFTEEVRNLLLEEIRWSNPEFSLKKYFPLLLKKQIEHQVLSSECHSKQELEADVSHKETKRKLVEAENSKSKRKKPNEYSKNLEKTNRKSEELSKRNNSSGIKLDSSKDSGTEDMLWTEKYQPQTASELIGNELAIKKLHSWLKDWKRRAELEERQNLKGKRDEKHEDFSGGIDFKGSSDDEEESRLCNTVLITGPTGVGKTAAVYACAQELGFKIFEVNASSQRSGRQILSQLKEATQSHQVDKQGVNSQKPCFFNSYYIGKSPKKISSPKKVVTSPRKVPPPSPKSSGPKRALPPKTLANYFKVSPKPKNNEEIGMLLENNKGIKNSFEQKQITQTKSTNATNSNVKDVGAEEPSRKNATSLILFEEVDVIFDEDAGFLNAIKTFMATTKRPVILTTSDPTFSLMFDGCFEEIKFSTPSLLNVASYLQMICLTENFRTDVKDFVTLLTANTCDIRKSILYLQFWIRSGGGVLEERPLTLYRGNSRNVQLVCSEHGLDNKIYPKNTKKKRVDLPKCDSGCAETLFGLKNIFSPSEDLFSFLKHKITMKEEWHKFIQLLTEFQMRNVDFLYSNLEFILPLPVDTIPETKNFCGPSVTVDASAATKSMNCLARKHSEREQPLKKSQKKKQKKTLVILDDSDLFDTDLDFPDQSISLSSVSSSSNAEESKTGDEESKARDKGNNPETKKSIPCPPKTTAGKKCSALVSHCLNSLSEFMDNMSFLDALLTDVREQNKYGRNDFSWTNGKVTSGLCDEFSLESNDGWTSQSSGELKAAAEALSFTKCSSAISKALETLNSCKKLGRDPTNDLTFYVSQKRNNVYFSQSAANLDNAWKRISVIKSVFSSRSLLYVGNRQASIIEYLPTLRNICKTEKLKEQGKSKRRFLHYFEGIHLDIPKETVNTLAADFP
Chain of Chromobox protein homolog 1 (Homo sapiens) (P83916 whole entry, looked up): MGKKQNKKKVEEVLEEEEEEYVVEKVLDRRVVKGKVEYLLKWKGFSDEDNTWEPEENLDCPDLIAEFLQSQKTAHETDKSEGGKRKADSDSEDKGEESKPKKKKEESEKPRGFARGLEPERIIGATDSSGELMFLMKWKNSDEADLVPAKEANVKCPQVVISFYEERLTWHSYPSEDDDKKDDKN

CCN(CC)C(C)CN1c2ccccc2Sc2ccccc21 (stereo not drawn)
-0.429%: viability change [8]
inactive: Potency [2] | Potency [3] | outcome [4] | Potency [5] | Potency [6] | outcome [7] | Potency [8] | outcome [9] | outcome [10] | outcome [11] | outcome [12]
44.7 µM (active) and inactive: Potency [13]
active: Potency [1] 0.0299 µM

CSc1ccc2c(c1)N(CCC1CCCCN1C)c1ccccc1S2 (stereo not drawn)
inactive: Potency [2] | outcome [14] | Potency [3] | Potency [6] | outcome [7] | outcome [9] | outcome [15] | outcome [16] | outcome [10] | outcome [11] | Potency [13]
active: Potency [1] 28.2 µM

CCCn1cnc2c1c(=O)n(CCCCC(C)=O)c(=O)n2C
-13.4%: viability change [8]
inactive: Potency [1] | Potency [2] | outcome [17] | outcome [14] | Potency [3] | outcome [4] | Potency [5] | Potency [6] | activation [18] 1.25% | Potency [8] | outcome [9] | outcome [15] | outcome [16] | outcome [10] | outcome [11] | outcome [12] | Potency [13]

C[C@]12C[C@H](O)[C@H]3[C@@H](CCC4=CC(=O)CC[C@@]43C)[C@@H]1CC[C@@H]2C(=O)CO
active: Potency [8] 6.51 µM
-3.09%: viability change [8]
inactive: Potency [1] | Potency [2] | Potency [3] | outcome [4] | Potency [5] | Potency [6] | outcome [7] | outcome [9] | outcome [10] | outcome [11]

CCCCCCCCCCCCCCCC(=O)NCCO
-3.02%: viability change [8]
inactive: Potency [1] | Potency [2] | outcome [17] | outcome [14] | Potency [3] | outcome [4] | Potency [5] | Potency [6] | outcome [7] | activation [18] 1.06% | Potency [8] | outcome [9] | outcome [15] | outcome [16] | outcome [10] | outcome [11] | Potency [13]

CN(C)CC[C@@H](c1ccc(Cl)cc1)c1ccccn1
inactive: Potency [1] | Potency [2] | outcome [17] | outcome [14] | Potency [3] | outcome [4] | Potency [5] | Potency [6] | outcome [7] | activation [18] 1.56% | Potency [8] | outcome [9] | outcome [15] | outcome [16] | outcome [10] | outcome [11]
8.9%: viability change [8]

NC1CCN(c2cccc(Cl)n2)CC1
-3.84%: viability change [8]
inactive: Potency [1] | Potency [2] | outcome [17] | Potency [3] | outcome [4] | Potency [5] | Potency [6] | outcome [7] | activation [18] 1.06% | Potency [8] | outcome [9] | outcome [15] | outcome [16] | outcome [10] | outcome [11] | Potency [13]

C[C@]12CC[C@@H]3c4ccc(O)cc4CC[C@H]3[C@@H]1CCC2=O
inactive: Potency [1] | Potency [2] | outcome [17] | Potency [3] | outcome [4] | Potency [5] | Potency [6] | outcome [7] | activation [18] 0.812% | outcome [9] | outcome [15] | outcome [16] | outcome [10] | outcome [11] | Potency [13]

COc1ccc(Cl)cc1C(=O)NCCc1ccc(S(=O)(=O)NC(=O)NC2CCCCC2)cc1
inactive: Potency [1] | Potency [2] | outcome [17] | outcome [14] | Potency [3] | outcome [4] | Potency [5] | Potency [6] | outcome [7] | activation [18] 1% | outcome [9] | outcome [15] | outcome [16] | outcome [10] | outcome [11] | Potency [13]

CSc1ccc2c(c1)C(N1CCN(C)CC1)Cc1ccccc1S2 (stereo not drawn)
inactive: Potency [2] | Potency [3] | outcome [4] | Potency [6] | activation [18] 5.38% | Potency [8] | outcome [9] | outcome [15] | outcome [16] | outcome [10] | outcome [11] | outcome [12]
-13.4%: viability change [8]
active: Potency [1] 39.8 µM | Potency [5] 316 nM

CC(C)NC[C@H](O)c1ccc(O)c(O)c1
inactive: Potency [1] | Potency [2] | outcome [17] | outcome [14] | Potency [3] | Potency [5] | Potency [6] | outcome [7] | activation [18] -0.125% and 0.875% | Potency [8] | outcome [9] | outcome [15] | outcome [16] | outcome [10] | outcome [11] | Potency [13]
2.86% and 6.15%: viability change [8]

Nc1ncnc2c1ncn2[C@@H]1O[C@H](CO)[C@@H](O)[C@H]1O
4.32%: viability change [8]
inactive: Potency [1] | Potency [2] | Potency [3] | outcome [4] | Potency [5] | Potency [6] | outcome [7] | Potency [8] | outcome [9] | outcome [10] | outcome [11]
